Screens deposited in PubChem by National Center for Advancing Translational Sciences (NCATS).
PLK1 PBD block: qHTS for Inhibitors of PLK1-PDB (polo-like kinase 1 - polo-box domain): Primary Screen. Plk1 PBD binding of FITC phosphopeptide, fluorescence polarization. Potency, µM, inactives show max response, negative = inhibition, usual class: inhibitors. 360,000 compounds, 2.8% hits. AID 720504, 2013; also: potency is read from the fitted curve at half-maximal effect; series mostly up to about 57 µM; % is scaled to controls: 0 for no effect and ±100 for the full control effect; nearly all actives have a fitted effect of over 65% in size
JMJD2A Tudor: qHTS Assay for Inhibitors of JMJD2A-Tudor Domain; 390,000 compounds, 4.4% hits; AlphaScreen JMJD2A-Tudor / H3K4me3 peptide binding; Potency, µM (highest dose often 114 µM), for the others: at the highest dose activity change, negative = inhibition, actives largely listed as inhibitors; also: potency is read from the fitted curve at half-maximal effect; % is scaled to controls: 0 for no effect and ±100 for the full control effect; nearly all actives have a fitted effect of over 50% in size
BAZ2B inh: qHTS Assay for Inhibitors of BAZ2B; AID 504333, 2011; 360,000 compounds, 4.4% hits; Potency, µM (top dose mostly 114 µM), for inactives: at the highest dose activity change, negative = inhibition, actives largely listed as inhibitors; AlphaScreen BAZ2B-H3K14Ac peptide displacement; also: potency is read from the fitted curve at half-maximal effect; % is scaled to controls: 0 for no effect and ±100 for the full control effect; nearly all actives have a fitted effect of over 60% in size
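Protein-peptide AlphaScreen: BAZ2B 50 nM, b-H3K14Ac 50 nM, 1x PBS pH 7.4 + 0.01% Tween-20. Preincubation 30 min RT; cpd 30 min RT (top 110 uM); beads 20 min RT, light-protected.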
G9a block: qHTS Assay for Inhibitors of Histone Lysine Methyltransferase G9a | AID 504332, 2011 | 350,000 compounds, 8.8% hits | Potency, µM (highest dose often 102 µM), inactives show at the highest dose activity, negative = inhibition, actives largely listed as inhibitors | G9a H3K9 monomethylation, AlphaScreen, 2 h; also: potency is read from the fitted curve at half-maximal effect; % is scaled to controls: 0 for no effect and ±100 for the full control effect; nearly all actives have a fitted effect of over 75% in size
Target sequence (Q96KQ7 913-1193 limits assumed): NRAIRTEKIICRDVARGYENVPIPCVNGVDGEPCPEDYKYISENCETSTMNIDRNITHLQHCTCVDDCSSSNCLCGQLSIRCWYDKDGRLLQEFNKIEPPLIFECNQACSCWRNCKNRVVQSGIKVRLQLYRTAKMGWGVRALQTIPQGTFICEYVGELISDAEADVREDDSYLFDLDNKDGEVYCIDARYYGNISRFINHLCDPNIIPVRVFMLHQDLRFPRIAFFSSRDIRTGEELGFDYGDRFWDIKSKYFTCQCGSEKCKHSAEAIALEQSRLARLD
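G9a (20 nM) was preincubated 15 min with compound, then reacted 2 h at room temperature with 500 nM biotin-H3K9 peptide and 20 µM SAM. Monomethyl-H3K9 detected by AlphaScreen using anti-H3K9me1 antibody.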
HP1b chromo inh: HTS for Inhibitors of HP1-beta Chromodomain Interactions with Methylated Histone Tails; AlphaScreen HP1-beta / biotin-H3K9me3 peptide binding; 390,000 compounds, 0.56% hits; Chromobox protein homolog 1 (Homo sapiens), P83916; AID 540317, 2011; Potency, µM (highest dose often 114 µM), for the others: at the highest dose activity change, negative = inhibition, actives largely listed as inhibitors; also: potency is read from the fitted curve at half-maximal effect; nearly all actives have a fitted effect of over 70% in size
Target sequence (P83916 whole entry, looked up): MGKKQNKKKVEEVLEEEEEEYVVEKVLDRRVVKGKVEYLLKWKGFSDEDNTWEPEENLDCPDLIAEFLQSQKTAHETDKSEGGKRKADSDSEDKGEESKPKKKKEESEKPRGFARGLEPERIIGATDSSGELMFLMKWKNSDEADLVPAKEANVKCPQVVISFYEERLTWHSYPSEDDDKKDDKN
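AlphaScreen: HP1-beta (50 nM) preformed 30 min with biotin-H3(1-18)K9me3 peptide (50 nM) in PBS pH 7.4, 0.01% Tween-20. Compound added for 30 min at RT, then streptavidin donor/nickel chelate acceptor beads (10 ug/mL) for 30 min.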
PI5P4Ka inh: qHTS for Inhibitors of phosphatidylinositol 5-phosphate 4-kinase (PI5P4K); Phosphatidylinositol 5-phosphate 4-kinase type-2 alpha (Homo sapiens), P48426; max response, %; AID 652105, 2013; PI5P4Kalpha enzyme, ADP-Glo luminescence, 60 min; hits give low values; 330,000 compounds, 1.2% hits; active = max response of -50% or lower; inconclusive = between -30% and -50%; inactive = -30% or higher; also: value at the top dose of about 77 µM; % is scaled to controls: 0 for no effect and ±100 for the full control effect
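PI5P4Kalpha ADP-Glo assay; 5 microM ATP final; 60 min RT reaction; HEPES pH 7.4/EGTA/CHAPS, 5% DMSO; controls lacking substrate or enzyme; luminescent end-point.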
Active calls of the source: *; u = inconclusive; x = no result given; ! = a repeat was not active; [ ] = dose if it differs, or a comment. An excerpt weighted towards active compounds, which were near 12% of everything screened. Unless noted, calls follow the shape of the dose curve; as a rule, active = well fitted curve in the direction sought with a large enough effect; inconclusive = small, poorly fitted or top-dose-only effect, or another doubt; inactive = no such curve, though single readings can be large; an effect the other way counts as inactive or inconclusive.

SMILES	PLK1 PBD block	JMJD2A Tudor	BAZ2B inh	G9a block	HP1b chromo inh	PI5P4Ka inh
O=C(CCCN1C(=O)/C(=C/c2ccccc2OC(F)F)SC1=S)Nc1cccnc1	9.1%	17.8µM*	x	x	-22.9%	-3.0
COc1ccc(Cl)cc1NC(=O)C1CSC(c2ccncc2)=N1 (configuration not stated)	-24.8%	-14.3%	-20.4%	11.2µM*	19.3%	7.8
CC(CC(=O)c1ccccc1)=NCCCN=C(C)CC(=O)c1ccccc1	-12.7%	x	x	x	x	0.6
CSc1ccc(C2NN=C(c3ccccc3)S2)cc1 (configuration not stated)	u	-32.4%	x	x	64.0%	-5.2
O=C(COC(=O)Cc1ccccc1F)Nc1ccc(Cl)cn1	16.8µM*	20µM*	11.5%	-30.1%	-11.2%	u
O=C(NC(=S)N1CCN(CCO)CC1)C12CC3CC(CC(C3)C1)C2	-9.7%	-14.5%	-13.6%	18.3%[59 µM]	43.8%	-3.7
Cc1ccc2c(Sc3ccccc3)c(C(=O)NCc3ccccc3F)[nH]c2c1	x	u	-29.2%	u	10.9%	x
OC(COc1ccc2c(c1)OCO2)CN1CCCCC1 (configuration not stated)	3.6%	8.6%	-9.1%	-2.2%	25.0%	-6.3
Cc1ccccc1CNCCSc1nnnn1-c1ccccc1	x	-12.9%	0.3%	4.9%[59 µM]	40.0%	x
Cc1ccc(CNC(=O)Cn2cc(S(=O)(=O)Cc3ccccc3F)c3ccccc32)cc1	x	-6.9%	-18.2%	14.0%[59 µM]	23.5%	x
COc1ccc(NC2CC(=O)N(c3ccc(C(=O)O)cc3)C2=O)cc1 (configuration not stated)	-13.2%	-14.1%	-20.8%	50.1µM*	31.4%	-0.3
Cc1ccc(/C=C/C(=O)O)cc1S(=O)(=O)N(C)CCO	-27.0%	-2.5%[57.1 µM]	8.1%	-11.1%	63.9%	-64.1*
CCOc1ccc(S(=O)(=O)Nc2ccc(C(=O)N/N=C/c3c(C)nn(-c4ccccc4)c3N3CCCC3)cc2)cc1	-8.3%	-25.4%	-5.2%	0.7%[59 µM]	u	-73.9*
Cc1ccc(-n2cc(CNCCCn3cccn3)c(-c3cccc(C)c3)n2)cc1	-8.4%	-17.6%	-20.7%	-13.9%	-2.0%	14.4
COc1cc(CNn2c(C)n[nH]c2=S)cc(Cl)c1OCc1ccccc1	-24.6%	-22.0%	-34.7%	u	7.4%	x
COc1ccc(NC(=O)Cc2csc(NC(=O)Nc3ccccc3OC)n2)cc1	-5.9%	x	x	x	x	-6.3
O=C(CSc1nnc(-c2ccccc2)n1Cc1ccco1)NCc1ccc2c(c1)OCO2	-16.4%	-29.7%	1.3%	44.7µM*	15.4%	-14.6
Cc1nc2ccc(C(=O)N/N=C/c3cc([N+](=O)[O-])ccc3O)cc2[nH]1	-18.1%	56.2µM*	35.5µM*	-40.3%	55.7%	-25.7
CN1CCN(C(=O)c2ccccc2Nc2ccc(SC(F)F)cc2)CC1	-9.2%	-19.3%	-10.1%	u	19.0%	1.4
CCOCCCNC(=O)/C(C#N)=C/c1cc(OC)c(O)c([N+](=O)[O-])c1	-12.9%	-22.8%	u	50.1µM*	-17.0%	-63.8*
CCN(CC)CCCN=C1N[C@@H](c2ccccc2)C(C(=O)OC)=C(C)N1CC	-0.5%	31.6µM*	79.4µM*	39.8µM*!	15.6%	-2.4
O=C1CCCC2=C1C1(CCOCC1)N=C(Nc1nc3ccccc3o1)N2	x	-23.4%	x	x	x	x
Cn1c(OCc2ccco2)nc2c1c(=O)n(Cc1ccc(Cl)c(Cl)c1)c(=O)n2C	11.9µM*	-12.7%	-33.1%	u	20.0%	-29.3
CSC[C@H]1CN(CCc2ccccc2)C(=O)[C@@H]1CC(=O)Nc1ccccc1	0.2%	x	x	x	x	-1.0
O=C1NC(=O)/C(=C\c2ccc(Cl)nc2)S1	26.7µM*	u	u	-30.8%	22.2%	u
Cc1ccn(CC(=O)N/N=C/c2cc([N+](=O)[O-])ccc2O)n1	7.3%	22.4µM*	35.5µM*	20.0%[59 µM]	31.5%	-1.0
Cc1ccc(Cc2c(C)[nH]c(=S)[nH]c2=O)cc1	-15.8%	u	6.9%	44.7µM*	45.0%	-7.7
O=C1C(=O)N(Cc2ccccc2)C(c2cccc(O)c2)/C1=C(\O)c1ccc2c(c1)OCCO2 (configuration not stated)	3.1%	-10.7%	56.2µM*	44.7µM*	34.6%	-2.8
